The record followed here is the supplement of paper PMC11150407.

Usually cell viability stands for a read-out of living cells in per cent, often relative to untreated cells.

Where a name gives a salt, the structure may show the parent alone. The whole screen tested about 2,100 compounds, of which about 180 (8.6%) showed an effect of 50% or more. Only a selection was taken, and strong results are over-represented in it overall.

The subject of the experiment is MOLM1 and UCSD/AML1 (averaged). Nature of the experiment: cell viability relative to DMSO control (POC); higher = less growth inhibition. As to conditions: 1 µM; 72 h. How it is done:
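Primary viability screen in the 3q26 EVI1-high AML cell lines MOLM1 and UCSD/AML1 (1.5e3 cells/well, 384-well), compounds at 1 uM for 72 h. ATP CellTiter-Glo read-out given as percent of viable cells over DMSO control (POC), averaged over duplicates. DMSO was the negative control and 5 uM etoposide the positive control. This mapping covers the MicroSource Spectrum and Selleck anticancer libraries (drug names).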
As to `CC(C)C[C@@H]1NC(=O)[C@H](CCCN)NC(=O)[C@H](C(C)C)NC(=O)[C@H](Cc2ccc(O)cc2)N[C@@H](CCC(=O)O)C(=O)N[C@@H](CC(N)=O)C(=O)[C@@H](Cc2ccccc2)NC(=O)[C@H](Cc2ccccc2)NC(=O)[C@@H]2CCCN2C(=O)[C@@H](Cc2ccccc2)NC1=O`, the cell viability came to 13%. As to `CC[C@H](C)[C@H](N)C1=N[C@H](C(=O)N[C@@H](CC(C)C)C(=O)N[C@H](CCC(=O)O)C(=O)N[C@H](C(=O)N[C@H]2CCCCNC(=O)[C@H](CC(N)=O)NC(=O)[C@@H](CC(=O)O)NC(=O)[C@H](Cc3cnc[nH]3)NC(=O)[C@@H](Cc3ccccc3)NC(=O)[C@H]([C@@H](C)CC)NC(=O)[C@@H](CCCN)NC2=O)[C@@H](C)CC)CS1`, the cell viability was 94.8%.

Regarding `CC1=C(CCC(=O)O)c2cc3[nH]c(cc4nc(cc5[nH]c(cc1n2)c(C)c5C(C)O)C(C)=C4C(C)O)c(C)c3CCC(=O)O` (stereo not given), the cell viability came out at 107%. As for `COc1cc(O)c2c(c1)C(=O)c1cc(C)cc(O)c1C2=O`, the figure is 94.9%. The result for `O=C(/C=C/c1ccc(O)c(O)c1)O[C@H](Cc1ccc(O)c(O)c1)C(=O)O` reads 104%. The result for `CNC(=O)c1cc(Oc2ccc(NC(=O)Nc3cc(C(C)(C)C)nn3-c3ccc4ncccc4c3)c(F)c2)ccn1` [DCC-2036 (Rebastinib)] reads 24.6%; that for `CNC(=O)c1cc(Oc2ccc(NC(=O)Nc3ccc(Cl)c(C(F)(F)F)c3)c(F)c2)ccn1` [Regorafenib (BAY 73-4506)], 28.9%; that for `Cc1ccc(-n2nc(C(C)(C)C)cc2NC(=O)Nc2ccc(OCCN3CCOCC3)c3ccccc23)cc1` [BIRB 796 (Doramapimod)], 85.1%.

On to `CNC(=O)c1cc(Oc2ccc(NC(=O)Nc3ccc(Cl)c(C(F)(F)F)c3)cc2)ccn1` [Sorafenib (Nexavar)], for which the cell viability was found to be 59.7%. As for `Cc1cc(OC(=O)c2c(C)cc(O)cc2O)cc(O)c1C(=O)O`, the figure is 103%. As for `Nc1ccccc1C(=O)CC(N)C(=O)O` (stereo not given), the figure is 98.1%. As for `CC(C)=CCC[C@@H](C)[C@@H]1CC[C@]2(C)C3=C(CC[C@@]12C)[C@@]1(C)CC[C@H](O)C(C)(C)[C@@H]1CC3`, the figure is 97.6%. For `COc1cc(OC)c2ccc(=O)oc2c1`, the cell viability was found to be 99.1%. As for `COc1cc(OC)c2c(c1Cl)O[C@@]1(C(=O)CC(=O)C[C@H]1C)C2=O`, the figure is 102%. As for `Cc1ccc(C(=O)Nc2ccc(CN3CCN(C)CC3)c(C(F)(F)F)c2)cc1C#Cc1cnc2cccnn12`, the figure is 4.31%; as for `CS(=O)(=O)N1CCN(Cc2cc3nc(-c4cccc5[nH]ncc45)nc(N4CCOCC4)c3s2)CC1` [Pictilisib (GDC-0941)], 51.1%. The result for `CC1(C)C(=O)C=C[C@]2(C)[C@H]3CC[C@@]4(C)[C@H](c5ccoc5)OC(=O)[C@H]5O[C@]54[C@]3(C)C(=O)C[C@@H]12` reads 84.7%. `COc1ccc2c(c1)O[C@H]1c3ccc(OC)cc3OC[C@@H]21`: the cell viability turned out to be 105%. Turning to `Cc1cc2c(F)c(Oc3ncnn4cc(OC[C@@H](C)O)c(C)c34)ccc2[nH]1`, the cell viability was 89.6%. The result for `Oc1cc(O)c2c(c1)O[C@H](c1ccc(O)c(O)c1)[C@H](O)C2` reads 96.7%; that for `O=C(/C=C/c1cccnc1)NCCCCC1CCN(C(=O)c2ccccc2)CC1`, 12%. The result for `O=C(Nc1cccnc1)N1CCC(Cc2cccc(Oc3ccc(C(F)(F)F)cn3)c2)CC1` reads 56.7%; that for `O=C(O)c1cccnc1`, 95%; that for `COc1c(O)cc(O)cc1O`, 98.8%.

Regarding `O=C(O)CC[C@H]1CC[C@@](c2cc(F)ccc2F)(S(=O)(=O)c2ccc(Cl)cc2)CC1`, the cell viability amounted to 71%. As for `Cc1cccc2c3c(ccc12)C1=C(C(=O)C3=O)[C@@H](C)CO1`, the figure is 98.4%; as for `CC1(C)CCC(c2ccc(Cl)cc2)=C(CN2CCN(c3ccc(C(=O)NS(=O)(=O)c4ccc(N[C@H](CCN5CCOCC5)CSc5ccccc5)c(S(=O)(=O)C(F)(F)F)c4)cc3)CC2)C1` [ABT-263 (Navitoclax)], 6.23%. With `CN(C)CC[C@H](CSc1ccccc1)Nc1ccc(S(=O)(=O)NC(=O)c2ccc(N3CCN(Cc4ccccc4-c4ccc(Cl)cc4)CC3)cc2)cc1[N+](=O)[O-]`, the cell viability was determined as 32.3%. For `NC1(C(=O)O)CCC1`, the cell viability turned out to be 102%. As for `OC[C@H]1O[C@@](CO)(O[C@H]2O[C@H](CO)[C@@H](O)[C@H](O)[C@H]2O)[C@@H](O[C@H]2O[C@H](CO)[C@@H](O)[C@H](O)[C@H]2O)[C@@H]1O`, the figure is 103%; as for `CC(C)=CCc1c(O)cc2occ(-c3ccc4c(c3)OCO4)c(=O)c2c1O`, 100%; as for `C[C@@H]1CC[C@H]2[C@](C)(CO)[C@@H](O)CC[C@]2(C)[C@@]12CC[C@@](CO)(CCO)O2`, 89.3%. As for `C[C@@H]1O[C@@H](O[C@H]2[C@H](Oc3cc(O)c4c(=O)cc(-c5ccc(O)cc5)oc4c3)O[C@H](CO)[C@@H](O)[C@@H]2O)[C@H](O)[C@H](O)[C@H]1O`, the figure is 110%. The result for `Sc1nc2ccccc2s1` reads 115%.

On to `C=CC(C)(O)CCC1C(=C)CC(O)C2C(C)(C)CCCC12C` (stereo not given), for which the cell viability came out at 105%. The result for `CC[C@]1(O)C[C@H]2CN(CCc3c([nH]c4ccccc34)[C@@](C(=O)OC)(c3cc4c(cc3OC)N(C=O)[C@H]3[C@@](O)(C(=O)OC)[C@H](OC(C)=O)[C@]5(CC)C=CCN6CC[C@]43[C@@H]65)C2)C1` [Vincristine Sulfate] reads 7.83%; that for `CC[C@]1(O)C[C@@H]2CN(CCc3c([nH]c4ccccc34)[C@@](C(=O)OC)(c3cc4c(cc3OC)N(C)[C@H]3[C@@](O)(C(=O)OC)[C@H](OC(C)=O)[C@]5(CC)C=CCN6CC[C@]43[C@@H]65)C2)C1`, 7.14%. The result for `CC[C@]1(O)C[C@H]2CN(CCc3c([nH]c4ccccc34)[C@@](C(=O)OC)(c3cc4c(cc3OC)N(C=O)[C@H]3[C@@](O)(C(=O)OC)[C@H](OC(C)=O)[C@]5(CC)C=CCN6CC[C@]43[C@@H]65)C2)C1` reads 11.3%; that for `CC[C@]1(O)C[C@@H]2CN(CCc3c([nH]c4ccccc34)[C@@](C(=O)OC)(c3cc4c(cc3OC)N(C)[C@H]3[C@@](O)(C(=O)OC)[C@H](OC(C)=O)[C@]5(CC)C=CCN6CC[C@]43[C@@H]65)C2)C1` [Vinblastine], 8.43%; that for `COc1ccc2c(=O)c(-c3ccc(O)cc3)coc2c1`, 84.7%. The result for `CC(C)c1c(O)ccc2c1CC[C@H]1C(C)(C)CCC[C@]21C` reads 90.4%.

As to `COC(=O)C(O)c1ccccc1` (stereo not given), the cell viability worked out at 106%. As for `O=c1cc(-c2ccc(O)cc2)oc2cc(O[C@@H]3O[C@H](CO)[C@@H](O)[C@H](O)[C@H]3O[C@@H]3OC[C@](O)(CO)[C@H]3O)cc(O)c12`, the figure is 119%; as for `COc1ccc2c(=O)c(CC(=O)O)coc2c1`, 98.6%.

With `N=C(N)NC(=N)Nc1ccccc1`, the cell viability came out at 99.7%. As for `O=C(O)c1nc2cc(Cl)c(Cl)cc2nc1O`, the figure is 98.3%; as for `CC(C)CCC[C@@H](C)[C@H]1CC[C@H]2[C@@H]3CC[C@H]4C[C@H](O)CC[C@]4(C)[C@H]3CC[C@]12C`, 110%. The result for `Cc1ccc(S(=O)(=O)C=CC#N)cc1` reads 1.01%; that for `Cc1ccc(O)c([C@H](CCN(C(C)C)C(C)C)c2ccccc2)c1`, 92.5%; that for `C=CC[S+]([O-])C[C@H](N)C(=O)O` (mixture of isomers), 89.6%. Regarding `CCN(CC)C(=S)SSC(=S)N(CC)CC` [Disulfiram (Antabuse)], the cell viability came out at 1.33%. As for `CCN(CC)C(=S)SSC(=S)N(CC)CC`, the figure is 5.82%; as for `CC1=CC(=O)[C@H]2C(C)(C)CCC[C@]2(C)[C@@]1(O)CCc1ccoc1`, 110%; as for `COC(=O)CC[C@@H](C)[C@H]1CC[C@H]2[C@@H]3[C@H](O)C[C@@H]4C[C@H](O)CC[C@]4(C)[C@H]3C[C@H](O)[C@]12C`, 95.2%. The result for `C[C@@H]1CCN(C(=O)CC#N)C[C@@H]1N(C)c1ncnc2[nH]ccc12` reads 72.1%; that for `O=C(O)c1cc(-c2ccc(F)cc2F)ccc1O`, 112%; that for `CNC(=O)c1ccccc1Sc1ccc2c(/C=C/c3ccccn3)n[nH]c2c1` [Axitinib], 19.1%.

`C[C@H]1CC2C3CCC4=CC(=O)C=C[C@]4(C)[C@@]3(F)[C@@H](O)C[C@]2(C)[C@@]1(O)C(=O)COP(=O)(O)O` (stereo not given in full): the cell viability came to 72.3%. Take `COc1c(-c2coc3cc4c(cc3c2=O)CC(OC(C)=O)C(C)(C)O4)ccc2c1C=CC(C)(C)O2` (stereo not given): the cell viability was found to be 88.7%. As for `Fc1cc(-c2cccc3ncc(-c4cnn(C5CCNCC5)c4)nc23)cc(F)c1CN1CCOCC1`, the figure is 24.6%. As for `CCC(C(N)=O)c1ccccc1` (stereo not given), the figure is 109%. Consider `COc1cc(O)ccc1C(C)=O`, for which the cell viability stood at 97.9%. The result for `CC(C)=CCC1=C(O)C(=O)c2ccccc2C1=O` reads 118%; that for `N[C@@H](CSCSC[C@H](N)C(=O)O)C(=O)O`, 99.3%.

In the case of `CS(=O)(=O)c1cccc(CNc2nc(Nc3ccc4c(c3)CCC(=O)N4)ncc2C(F)(F)F)c1`, the cell viability is 83.3%. As for `CC(=O)NCC(=O)N1[C@@H]2CC[C@H]1c1ccc(Nc3ncc(C(F)(F)F)c(NC4CCC4)n3)cc12`, the figure is 20.2%. Take `CN(c1ncccc1CNc1nc(Nc2ccc3c(c2)CC(=O)N3)ncc1C(F)(F)F)S(C)(=O)=O`: the cell viability turned out to be 58.6%. As for `CC(=O)/C=C\[C@@H]1[C@@]2(C)CCCC(C)(C)C2CC[C@@]1(C)O` (stereo not given in full), the figure is 99.2%; as for `COc1cc2c(cc1OC)-c1c(oc3cc(O)cc(O)c3c1=O)CO2`, 103%. As for `COC1=C(O)C(=O)c2c(cc3oc(C(C)=O)c(O)c3c2O)C1=O`, the figure is 86.8%; as for `CCCCC(=O)Oc1ccccc1C(=O)O`, 115%; as for `COC(=O)C[C@H]1C(C)(C)[C@@H](OC(C)=O)[C@@H]2CC3C4CC(=O)O[C@@H](c5ccoc5)[C@]4(C)CCC3[C@@]1(C)C2=O` (stereo not given in full), 88.1%. As for `Cc1cnc(Nc2ccc(OCCN3CCCC3)cc2)nc1Nc1cccc(S(=O)(=O)NC(C)(C)C)c1`, the figure is 13%; as for `CCCCOc1ccc(C(=O)CCN2CCCCC2)cc1`, 104%. Consider `CC1(C)[C@@H](O)CC[C@]2(C)[C@H]3C(=O)C=C4[C@@H]5C[C@@](C)(C(=O)O)CC[C@]5(C)CC[C@@]4(C)[C@]3(C)CC[C@@H]12`, for which the cell viability turned out to be 95.5%.
